# Reference: the supplement of paper PMC8728848
# This is one part of a sample in which the strongest signals are shown more often than they occur.
# B1: EUL D1A first (Oryza sativa) (protein)
# chain: MFGFGHHHNQAPAAPSDPNQIFKIFCRANENYCLTVRDSAVVLAPVNPKDEHQHWFKDMRFSTKVKDGEGMPAFALVNKATGLAVKHSLGQSHPVKLVPFNPEYEDASVLWTESKDVGKGFRCIRMVNNTRLNLDAFHGDKDHGGVRDGTTVVLWEWCKGDNQSWKILPWGPEAHSSSPGAATILEQKLISEEDLNSAVDHHHHHH
# Legend:
# Test in all cases: glycan array binding signal (z-score within array); higher = stronger binding
# Settings in all cases: glycan notation: IUPAC condensed, linker removed
# Fuc(a1-2)Gal(b1-3)GalNAc = target: Fuc(a1-2)Gal(b1-3)GalNAc
# How it was run: (§1)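 Glycan array binding is given as a within-array Z-score, which can be read as non-binding when negative. The arrays, 3228 of them, came from the Consortium for Functional Glycomics database and were retained only where the protein sequence was available. Z-scores were averaged across arrays of the same protein sequence at different concentrations or buffers and across linkers.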
# [1] = target: Fuc(a1-2)Gal(b1-3)GalNAc(b1-3)Gal(a1-4)Gal(b1-4)Glc
# How it was run: as §1
# [2] = target: Fuc(a1-2)Gal(b1-3)GlcNAc6S
# How it was run: as §1
# Fuc(a1-2)Gal(b1-4)GlcNAc = target: Fuc(a1-2)Gal(b1-4)GlcNAc
# How it was run: as §1
# [3] = target: Fuc(a1-2)Gal(b1-4)GlcNAc(b1-3)[Fuc(a1-3)[Gal(b1-4)]GlcNAc(b1-6)]Gal(b1-4)Glc
# How it was run: as §1
# [4] = target: Fuc(a1-2)Gal(b1-4)[Fuc(a1-3)]GlcNAc(b1-3)Gal(b1-4)[Fuc(a1-3)]GlcNAc(b1-3)Gal(b1-4)[Fuc(a1-3)]GlcNAc
# How it was run: as §1
# [5] = target: Fuc(a1-2)[Gal(a1-3)]Gal(b1-3)GlcNAc
# How it was run: as §1
# [6] = target: Fuc(a1-2)[Gal(a1-3)]Gal(b1-3)GlcNAc(b1-6)GalNAc
# How it was run: as §1
# [7] = target: Fuc(a1-2)[GalNAc(a1-3)]Gal(b1-4)GlcNAc(b1-2)Man(a1-3)[Fuc(a1-2)[GalNAc(a1-3)]Gal(b1-4)GlcNAc(b1-2)Man(a1-6)]Man(b1-4)GlcNAc(b1-4)[Fuc(a1-6)]GlcNAc
# How it was run: as §1
# [8] = target: Fuc(a1-2)[GalNAc(a1-3)]Gal(b1-4)GlcNAc(b1-3)Gal(b1-4)GlcNAc
# How it was run: as §1
# [9] = target: Fuc(a1-3)[Gal(b1-4)]GlcNAc(b1-2)Man
# How it was run: as §1
# Gal(a1-2)Gal = target: Gal(a1-2)Gal
# How it was run: as §1
# [10] = target: Gal(a1-3)Gal(b1-3)GlcNAc(b1-2)Man(a1-3)[Gal(a1-3)Gal(b1-3)GlcNAc(b1-2)Man(a1-6)]Man(b1-4)GlcNAc(b1-4)GlcNAc
# How it was run: as §1
# [11] = target: Gal(a1-3)Gal(b1-4)[Fuc(a1-3)]GlcNAc
# How it was run: as §1
# [12] = target: Gal(a1-4)Gal(b1-3)GlcNAc(b1-2)Man(a1-3)[Gal(a1-4)Gal(b1-3)GlcNAc(b1-2)Man(a1-6)]Man(b1-4)GlcNAc(b1-4)GlcNAc
# How it was run: as §1
# Gal(a1-4)Gal(b1-4)Glc = target: Gal(a1-4)Gal(b1-4)Glc
# How it was run: as §1
# Gal(b1-3)GalNAc = target: Gal(b1-3)GalNAc
# How it was run: as §1
# [13] = target: Gal(b1-3)GalNAc(a1-3)[Fuc(a1-2)]Gal(b1-4)Glc
# How it was run: as §1
# [14] = target: Gal(b1-3)GalNAc(b1-3)Gal(a1-4)Gal(b1-4)Glc
# How it was run: as §1
# [15] = target: Gal(b1-3)[GlcNAc(b1-6)]GalNAc
# How it was run: as §1
# [16] = target: Gal(b1-3)[Neu5Ac(b2-6)]GalNAc
# How it was run: as §1
# [17] = target: Gal(b1-4)GlcNAc(a1-6)Gal(b1-4)GlcNAc
# How it was run: as §1
# [18] = target: Gal(b1-4)GlcNAc(b1-2)Man(a1-3)[Gal(b1-4)GlcNAc(b1-2)Man(a1-6)]Man(b1-4)GlcNAc(b1-4)GlcNAc
# How it was run: as §1
# [19] = target: Gal(b1-4)GlcNAc(b1-2)Man(a1-3)[Gal(b1-4)GlcNAc(b1-2)Man(a1-6)][GlcNAc(b1-4)]Man(b1-4)GlcNAc(b1-4)[Fuc(a1-6)]GlcNAc
# How it was run: as §1
# [20] = target: Gal(b1-4)GlcNAc(b1-2)Man(a1-6)Man(b1-4)GlcNAc(b1-4)GlcNAc
# How it was run: as §1
# [21] = target: Gal(b1-4)GlcNAc(b1-2)[Gal(b1-4)GlcNAc(b1-4)]Man(a1-3)[GlcNAc(b1-4)][Gal(b1-4)GlcNAc(b1-2)Man(a1-6)]Man(b1-4)GlcNAc(b1-4)GlcNAc
# How it was run: as §1
# [22] = target: Gal(b1-4)GlcNAc(b1-2)[Gal(b1-4)GlcNAc(b1-6)]Man(a1-6)[Gal(b1-4)GlcNAc(b1-2)Man(a1-3)]Man(b1-4)GlcNAc(b1-4)GlcNAc
# How it was run: as §1
# [23] = target: Gal(b1-4)GlcNAc(b1-3)Gal(b1-4)GlcNAc(b1-3)Gal(b1-4)GlcNAc(b1-2)[Gal(b1-4)GlcNAc(b1-3)Gal(b1-4)GlcNAc(b1-3)Gal(b1-4)GlcNAc(b1-6)]Man(a1-6)[Gal(b1-4)GlcNAc(b1-3)Gal(b1-4)GlcNAc(b1-3)Gal(b1-4)GlcNAc(b1-2)Man(a1-3)]Man(b1-4)GlcNAc(b1-4)[Fuc(a1-6)]GlcNAc
# How it was run: as §1
# [24] = target: Gal(b1-4)GlcNAc(b1-3)Gal(b1-4)[Fuc(a1-3)]GlcNAc(b1-3)Gal(b1-4)[Fuc(a1-3)]GlcNAc
# How it was run: as §1
# [25] = target: Gal(b1-4)GlcNAc(b1-6)[Gal(b1-4)GlcNAc(b1-3)]GalNAc
# How it was run: as §1
# [26] = target: GalNAc(a1-3)GalNAc(b1-3)Gal(a1-4)Gal(b1-4)Glc
# How it was run: as §1
# [27] = target: GalNAc(b1-3)Gal(a1-6)Gal(b1-4)Glc
# How it was run: as §1
# GalNAc(b1-4)GlcNAc6S = target: GalNAc(b1-4)GlcNAc6S
# How it was run: as §1
# GalNAc3S(b1-4)GlcNAc3S = target: GalNAc3S(b1-4)GlcNAc3S
# How it was run: as §1
# GalNAc4S6S(b1-4)GlcNAc = target: GalNAc4S6S(b1-4)GlcNAc
# How it was run: as §1
# [28] = target: GlcNAc(b1-2)Man(a1-3)[GlcNAc(b1-2)Man(a1-6)]Man(b1-4)GlcNAc(b1-4)[Fuc(a1-6)]GlcNAc
# How it was run: as §1
# [29] = target: GlcNAc(b1-3)Gal(b1-4)GlcNAc(b1-2)[GlcNAc(b1-3)Gal(b1-4)GlcNAc(b1-6)]Man(a1-6)[GlcNAc(b1-3)Gal(b1-4)GlcNAc(b1-2)Man(a1-3)]Man(b1-4)GlcNAc(b1-4)GlcNAc
# How it was run: as §1
# [30] = target: GlcNAc(b1-3)Gal(b1-4)GlcNAc(b1-3)Gal(b1-4)GlcNAc(b1-3)Gal(b1-4)GlcNAc(b1-3)Gal(b1-4)GlcNAc(b1-2)Man(a1-3)[GlcNAc(b1-3)Gal(b1-4)GlcNAc(b1-3)Gal(b1-4)GlcNAc(b1-3)Gal(b1-4)GlcNAc(b1-3)Gal(b1-4)GlcNAc(b1-2)Man(a1-6)]Man(b1-4)GlcNAc(b1-4)[Fuc(a1-6)]GlcNAc
# How it was run: as §1
# [31] = target: GlcNAc(b1-3)[GlcNAc(b1-6)]Gal(b1-4)GlcNAc
# How it was run: as §1
# [32] = target: GlcNAc(b1-4)GlcNAc(b1-4)GlcNAc(b1-4)GlcNAc(b1-4)GlcNAc(b1-4)GlcNAc
# How it was run: as §1
# Man(a1-2)Man(a1-3)Man = target: Man(a1-2)Man(a1-3)Man
# How it was run: as §1
# [33] = target: Neu5Ac(a2-3)Gal(b1-3)GlcNAc(b1-3)Gal(b1-3)GlcNAc
# How it was run: as §1
# [34] = target: Neu5Ac(a2-3)Gal(b1-3)[GlcNAc(b1-6)]GalNAc
# How it was run: as §1
# [35] = target: Neu5Ac(a2-3)Gal(b1-4)GlcNAc(b1-3)Gal(b1-4)GlcNAc(b1-6)[Gal(b1-3)]GalNAc
# How it was run: as §1
# [36] = target: Neu5Ac(a2-3)Gal(b1-4)GlcNAc(b1-3)Gal(b1-4)[Fuc(a1-3)]GlcNAc
# How it was run: as §1
# [37] = target: Neu5Ac(a2-3)Gal(b1-4)GlcNAc(b1-6)[Gal(b1-3)]GalNAc
# How it was run: as §1
# [38] = target: Neu5Ac(a2-3)Gal(b1-4)[Fuc(a1-3)]GlcNAc(b1-3)GalNAc
# How it was run: as §1
# [39] = target: Neu5Ac(a2-3)[Neu5Ac(a2-6)]GalNAc
# How it was run: as §1
# [40] = target: Neu5Ac(a2-6)Gal(b1-4)GlcNAc(b1-2)Man(a1-6)[Man(a1-3)]Man(b1-4)GlcNAc(b1-4)GlcNAc
# How it was run: as §1
# Neu5Gc(a2-3)Gal(b1-4)Glc = target: Neu5Gc(a2-3)Gal(b1-4)Glc
# How it was run: as §1
# [41] = target: Neu5Gc(a2-3)Gal(b1-4)GlcNAc
# How it was run: as §1
binder,measurement,setting,value
B1,glycan array binding signal (z-score),Fuc(a1-2)Gal(b1-3)GalNAc,-0.658
same,glycan array binding signal (z-score),[1],2.66
same,glycan array binding signal (z-score),[2],3.74
same,glycan array binding signal (z-score),Fuc(a1-2)Gal(b1-4)GlcNAc,-0.369
same,glycan array binding signal (z-score),[3],2.74
same,glycan array binding signal (z-score),[4],0.387
same,glycan array binding signal (z-score),[5],0.384
same,glycan array binding signal (z-score),[6],-0.959
same,glycan array binding signal (z-score),[7],0.095
same,glycan array binding signal (z-score),[8],-0.61
same,glycan array binding signal (z-score),[9],3.34
same,glycan array binding signal (z-score),Gal(a1-2)Gal,-0.848
same,glycan array binding signal (z-score),[10],3.31
same,glycan array binding signal (z-score),[11],-0.411
same,glycan array binding signal (z-score),[12],2.2
same,glycan array binding signal (z-score),Gal(a1-4)Gal(b1-4)Glc,0.4
same,glycan array binding signal (z-score),Gal(b1-3)GalNAc,-0.735
same,glycan array binding signal (z-score),[13],-1.67
same,glycan array binding signal (z-score),[14],-0.207
same,glycan array binding signal (z-score),[15],-1.03
same,glycan array binding signal (z-score),[16],-1.15
same,glycan array binding signal (z-score),[17],1.94
same,glycan array binding signal (z-score),[18],3.09
same,glycan array binding signal (z-score),[19],-1.23
same,glycan array binding signal (z-score),[20],3.03
same,glycan array binding signal (z-score),[21],-1.53
same,glycan array binding signal (z-score),[22],-1.05
same,glycan array binding signal (z-score),[23],2.45
same,glycan array binding signal (z-score),[24],-0.16
same,glycan array binding signal (z-score),[25],-0.802
same,glycan array binding signal (z-score),[26],-0.059
same,glycan array binding signal (z-score),[27],-2.32
same,glycan array binding signal (z-score),GalNAc(b1-4)GlcNAc6S,-0.411
same,glycan array binding signal (z-score),GalNAc3S(b1-4)GlcNAc3S,-0.185
same,glycan array binding signal (z-score),GalNAc4S6S(b1-4)GlcNAc,0.534
same,glycan array binding signal (z-score),[28],3.11
same,glycan array binding signal (z-score),[29],1.95
same,glycan array binding signal (z-score),[30],2.06
same,glycan array binding signal (z-score),[31],6.85
same,glycan array binding signal (z-score),[32],-0.541
same,glycan array binding signal (z-score),Man(a1-2)Man(a1-3)Man,0.615
same,glycan array binding signal (z-score),[33],0.506
same,glycan array binding signal (z-score),[34],0.405
same,glycan array binding signal (z-score),[35],0.24
same,glycan array binding signal (z-score),[36],-0.958
same,glycan array binding signal (z-score),[37],0.081
same,glycan array binding signal (z-score),[38],3.45
same,glycan array binding signal (z-score),[39],-0.451
same,glycan array binding signal (z-score),[40],-0.647
same,glycan array binding signal (z-score),Neu5Gc(a2-3)Gal(b1-4)Glc,-0.152
same,glycan array binding signal (z-score),[41],0.3
